The test relates to Tyrosine-protein kinase ABL1 (Homo sapiens), P00519 [T315I]. Conditions: at 0.1 µM.
On to `c1ccc(COc2ccc(Nc3ncnc4ccc(-c5ccco5)cc34)cc2)cc1`, for which the inhibition stood at 1.64%.

For the compound `COc1ccc2c(-c3ccnc(Nc4cccc(OC(F)(F)F)c4)n3)cnn2n1`, the inhibition is 0.99%.

`CN1CCC(n2cnc(-c3ccc(F)cc3)c2-c2ccnc(N)n2)CC1` returned an inhibition of 1.94%.

`COc1ccc(-c2cc(-c3c[nH]nc3-c3ccccn3)ccn2)cc1` showed an inhibition of 3.29%.

Compound `Cc1cccc(Nc2ncc(-c3ccccc3)o2)c1` had an inhibition of 2.39%.

`COC(=O)c1sc(-n2cnc3cc(OC)c(OC)cc32)cc1OCc1ccccc1C(F)(F)F` came in with an inhibition of 2.67%.

For `N#Cc1c(NC(=O)CN2CCOCC2)sc2c1CCCC2`, the inhibition turned out to be 2.58%.

`COc1ccc(-c2cc3c(N)ncnc3o2)cc1` had an inhibition of 0.76%.

The compound `N#Cc1c(NC(=O)c2ccc(F)cc2)sc2c1CCCC2` yielded an inhibition of 1.04%.

Compound `Cc1ccc2c(-c3ccnc(Nc4ccccc4)n3)c(-c3ccc(F)cc3)nn2n1` showed an inhibition of 4.75%.

Consider `CNC(=O)c1cc(-c2ccc(F)cc2)cc(-c2ccc(S(=O)(=O)N3CCCC3)cc2)c1N`, for which the inhibition amounted to 2.5%.

Compound `Cc1ccc(O)cc1Nc1ccnc2cc(-c3ccccn3)ccc12` registered an inhibition of 10.1%.

In turn, `CCc1nn2ncccc2c1-c1ccnc(NC2CC2)n1` returned an inhibition of 0.33%.

With `CCCN1CCC(c2ccc(Nc3nc(Nc4cc(F)ccc4C(N)=O)c4cc[nH]c4n3)c(OC)c2)CC1`, the inhibition is 3.58%.

Compound `Fc1ccc(-c2nn3ccccc3c2-c2ccncc2)cc1` had an inhibition of 0.16%.

Compound `O=C(O[C@H]1CN[C@H](C#Cc2cc3ncnc(Nc4ccc(Cc5ccccc5)cc4)c3s2)C1)N1CCOCC1` came in with an inhibition of 0.08%.

With `COc1ccc(-c2nn3ncccc3c2-c2ccnc(Nc3ccc4c(c3)OCCO4)n2)cc1`, the inhibition amounted to 2.65%.

These data come from ChEMBL document CHEMBL1961873, “Compounds: GSK PKIS; Assays: Nanosyn kinase panel” (2012).
